Assay results taken from PubChem BioAssay (Tox21).
Results filed as inconclusive are left out. Calls of active or inactive are those of the source. Unless noted, calls follow the shape of the dose curve; as a rule, active = well fitted curve in the direction sought with a large enough effect in the repeat runs; inconclusive = weak or mixed curves; inactive = no such curve, though single readings can be large; an effect the other way counts as inactive or inconclusive.

Legend:
[1] = qHTS assay to test for compound auto fluorescence at 535 nm (green) in HEK293 cells (AID 720680)
[2] = qHTS assay to test for compound auto fluorescence at 460 nm (blue) in HEK293 cell free culture (AID 720681)
In short: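 Compounds were added to cell-free DMEM with 10% FBS and fluorescence read directly. The blue channel used 405 nm excitation and 460 nm emission, with triamterene as the reference fluorophore.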

[3] = qHTS assay to test for compound auto fluorescence at 535 nm (green) in HEK293 cell free culture (AID 720682)
In short: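 Fluorescein serves as the green reference fluorophore; each compound's intrinsic emission at 535 nm (excitation 485 nm) is reported as an equivalent amount of that dye, measured in serum-containing DMEM without cells.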

[4] = qHTS assay to test for compound auto fluorescence at 590 nm (red) in HEK293 cell free culture (AID 720683)
In short: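 Cell-free wells of DMEM with 10% FBS received compound, and intrinsic fluorescence was read at excitation/emission 540/590 nm. Values expressed as equivalence to Rose Bengal sodium.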

[5] = qHTS assay to test for compound auto fluorescence at 590 nm (red) in HepG2 cell free culture (AID 720684)
In short: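 Compound was pinned into wells holding MEM with 10% FBS and no cells, and red fluorescence was read at Ex/Em 540/590 nm. Signal is expressed as auto fluorescence equivalency relative to Rose Bengal sodium.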

[6] = qHTS assay to test for compound auto fluorescence at 460 nm (blue) in HepG2 cell free culture (AID 720685)
In short: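 Compound (23 nL) or DMSO pinned into cell-free MEM with 10% FBS; blue fluorescence read at 405/460 nm excitation/emission, expressed as auto-fluorescence equivalency to triamterene.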

[7] = qHTS assay to test for compound auto fluorescence at 535 nm (green) in HepG2 cell free culture (AID 720686)
[8] = qHTS assay to test for compound auto fluorescence at 460 nm (blue) in HepG2 cells (AID 720687)
In short: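 HepG2 cells in MEM with 10% FBS, attached overnight at 37 C, were exposed to compound or DMSO for 1 hr at 37 C, 5% CO2. Blue fluorescence was read at 405/460 nm, with triamterene as reference fluorophore.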

[9] = qHTS assay to identify small molecule antagonists of the glucocorticoid receptor (GR) signaling pathway - cell viability counter screen (AID 720693); also: nearly all actives have a fitted effect of over 55% in size
[10] = qHTS assay for identifying genotoxic compounds that show differential cytotoxicity against isogenic chicken DT40 cell lines with known DNA damage response pathways - Rev3 mutant cell line (AID 743014); also: nearly all actives have a fitted effect of over 55% in size
[11] = qHTS assay for identifying genotoxic compounds that show differential cytotoxicity against isogenic chicken DT40 cell lines with known DNA damage response pathways - Rad54/Ku70 mutant cell line (AID 743015); also: nearly all actives have a fitted effect of over 60% in size; also: potency is read from the fitted curve at half-maximal effect
[12] = qHTS assay to identify small molecule antagonists of the androgen receptor (AR) signaling pathway - cell viability counter screen (AID 743033; also: nearly all actives have a fitted effect of over 45% in size)
[13] = target: Androgen receptor (Homo sapiens) (UniProt P10275); experiment: qHTS assay to identify small molecule antagonists of the androgen receptor (AR) signaling pathway (AID 743035; active = well fitted inhibition curve with a large enough effect in the signal ratio in the repeat runs, not every such curve was filed as active; the % refers to the signal ratio)
In short: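 Using qHTS, AR-UAS-bla GripTite HEK293 cells received compound, then R1881, and were cultured 16 h at 37C/5% CO2 before a 2 h room-temperature LiveBLAzer B/G FRET substrate step and fluorescence measurement.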

[14] = target: Androgen receptor (Homo sapiens) (UniProt P10275); experiment: qHTS assay to identify small molecule agonists of the androgen receptor (AR) signaling pathway (AID 743036; active = well fitted activation curve with a large enough effect in the signal ratio in the repeat runs, with a control signal flat, not every such curve was filed as active; the % refers to the signal ratio)
In short: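 Fluorescence from a beta-lactamase FRET substrate served as read-out in AR-UAS-bla GripTite HEK293 cells. Cells were treated with DMSO-dissolved compounds for 16 h at 37C, then with LiveBLAzer B/G substrate for 2 h at room temperature.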

[15] = target: Androgen receptor (Homo sapiens) (UniProt P10275); experiment: qHTS assay to identify small molecule agonists of the androgen receptor (AR) signaling pathway using the MDA cell line (AID 743040; also: nearly all actives have a fitted effect of over 20% in size)
In short: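 MDA-kb2 breast carcinoma cells carrying MMTV-luciferase (responsive to AR and GR), plated 5 h then treated 16 h with compounds at 37C, 0% CO2. Read-out was ONE-Glo luminescence after 30 min at room temperature.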

[16] = qHTS assay to identify small molecule antagonists of the androgen receptor (AR) signaling pathway using the MDA cell line - cell viability counter screen (AID 743041; also: nearly all actives have a fitted effect of over 45% in size)
In short: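 MDA-kb2 AR-luc cells (MMTV-luciferase, AR/GR responsive) treated with compounds plus R1881 agonist for 16 h at 37C. CellTiter-Fluor added at 15.5 h; fluorescence read after 30 min in the same wells.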

[17] = target: Androgen receptor (Homo sapiens) (UniProt P10275); experiment: qHTS assay to identify small molecule antagonists of the androgen receptor (AR) signaling pathway using the MDA cell line (AID 743042; also: nearly all actives have a fitted effect of over 55% in size)
In short: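 MDA-kb2 breast carcinoma cells carrying MMTV-luciferase (AR/GR responsive) were co-treated with compounds and the agonist R1881 for 16 h at 37C. Inhibition read as ONE-Glo luminescence; CellTiter-Fluor fluorescence measured in parallel for cytotoxicity.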

[18] = qHTS assay for identifying genotoxic compounds that show differential cytotoxicity against isogenic chicken DT40 cell lines with known DNA damage response pathways - wild type cell line (AID 743012); also: nearly all actives have a fitted effect of over 60% in size; also: potency is read from the fitted curve at half-maximal effect
In short: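 Using parental DT40 (300 cells/well), compounds delivered in DMSO incubate 40 h at 37 C/5% CO2. CellTiter-Glo reagent then stands 30 min at room temperature, and luminescence gives cell viability.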
% is scaled to controls: 0 for no effect and ±100 for the full control effect.

Sequence of Androgen receptor (Homo sapiens) (P10275 whole entry, looked up): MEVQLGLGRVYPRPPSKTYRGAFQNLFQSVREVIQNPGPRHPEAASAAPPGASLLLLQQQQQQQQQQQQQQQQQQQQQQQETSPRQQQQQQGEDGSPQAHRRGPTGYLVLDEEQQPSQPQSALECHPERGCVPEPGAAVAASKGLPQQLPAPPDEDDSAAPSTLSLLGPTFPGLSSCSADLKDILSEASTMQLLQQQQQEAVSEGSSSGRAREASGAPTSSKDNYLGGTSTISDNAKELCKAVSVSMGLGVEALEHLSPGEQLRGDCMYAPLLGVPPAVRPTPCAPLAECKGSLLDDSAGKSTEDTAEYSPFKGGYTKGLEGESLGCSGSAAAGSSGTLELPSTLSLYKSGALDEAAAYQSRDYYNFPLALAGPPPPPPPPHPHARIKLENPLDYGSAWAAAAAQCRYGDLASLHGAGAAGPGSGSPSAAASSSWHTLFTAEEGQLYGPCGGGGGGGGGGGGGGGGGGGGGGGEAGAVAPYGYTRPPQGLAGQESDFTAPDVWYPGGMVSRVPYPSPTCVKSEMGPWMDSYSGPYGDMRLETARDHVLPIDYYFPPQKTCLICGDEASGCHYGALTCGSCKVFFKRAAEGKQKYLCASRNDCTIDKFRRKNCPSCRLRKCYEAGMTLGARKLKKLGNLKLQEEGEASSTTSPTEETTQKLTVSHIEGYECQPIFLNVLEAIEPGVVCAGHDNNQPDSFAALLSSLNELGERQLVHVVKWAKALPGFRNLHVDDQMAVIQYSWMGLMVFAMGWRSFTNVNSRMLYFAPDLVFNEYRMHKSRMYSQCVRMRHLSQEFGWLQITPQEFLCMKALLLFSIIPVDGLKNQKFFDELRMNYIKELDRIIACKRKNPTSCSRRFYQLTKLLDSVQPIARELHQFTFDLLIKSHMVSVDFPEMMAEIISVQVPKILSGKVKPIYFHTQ

N#Cc1ccccc1C#N
inactive: outcome [1] | outcome [2] | outcome [3] | outcome [4] | outcome [5] | outcome [6] | outcome [7] | outcome [8] | outcome [9] | Potency [10] | Potency [11] | outcome [12] | outcome [13] | outcome [14] | outcome [15] | outcome [16] | outcome [17]

COc1cc(OC)cc(OC)c1
inactive: outcome [1] | outcome [2] | outcome [3] | outcome [4] | outcome [5] | outcome [6] | outcome [7] | outcome [8] | outcome [9] | Potency [10] | Potency [11] | outcome [12] | outcome [13] | outcome [14] | outcome [15] | outcome [16] | outcome [17]

NS(=O)(=O)c1cc2c(cc1C(F)(F)F)NCNS2(=O)=O
inactive: fluorescence, % of fluorescein [1] -0.0035% [at 18.6 µM] | fluorescence, % of fluorescent control [2] 0.05% [at 18.6 µM] | activity change [3] 0.0709% [at 18.6 µM] | fluorescence, % of fluorescent control [4] 0.0039% [at 18.6 µM] | fluorescence, % of Rose Bengal [5] -0.188% [at 18.6 µM] | fluorescence, % of fluorescent control [6] -0.157% [at 18.6 µM] | fluorescence, % of fluorescein control [7] 0.01% [at 18.6 µM] | fluorescence, % of fluorescent control [8] -0.066% [at 18.6 µM] | outcome [9] | Potency [18] | Potency [10] | Potency [11] | outcome [16]

COCc1nnc(-c2ccc[n+]([O-])c2)n1-c1c(Cl)c(Cl)cc2[nH]c(=O)c(=O)[nH]c12
inactive: outcome [1] | outcome [2] | outcome [3] | outcome [4] | outcome [5] | outcome [6] | outcome [7] | outcome [8] | outcome [9] | Potency [18] | Potency [10] | Potency [11] | outcome [14] | outcome [15] | outcome [16] | outcome [17]

Cc1ccc(NC(N)=O)cc1
inactive: outcome [1] | outcome [2] | outcome [3] | outcome [4] | outcome [5] | outcome [6] | outcome [7] | outcome [8] | outcome [9] | Potency [18] | Potency [10] | Potency [11] | outcome [16]

Cc1ccccc1C#N
inactive: outcome [1] | outcome [2] | outcome [3] | outcome [4] | outcome [5] | outcome [6] | outcome [7] | outcome [8] | outcome [9] | Potency [18] | Potency [10] | Potency [11] | outcome [12] | outcome [16]

O=CN1CCCCC1
inactive: outcome [1] | outcome [2] | outcome [3] | outcome [4] | outcome [5] | outcome [6] | outcome [7] | outcome [8] | outcome [9] | Potency [18] | Potency [10] | Potency [11] | outcome [16]

CC(CN1CC(=O)NC(=O)C1)N1CC(=O)NC(=O)C1 (stereo unspecified)
active: Potency [18] 4220 nM | Potency [11] 596 nM
inactive: outcome [1] | outcome [2] | outcome [3] | outcome [4] | outcome [5] | outcome [6] | outcome [7] | outcome [8] | outcome [9] | outcome [12] | outcome [14] | outcome [16] | outcome [17]

N=C(N)S(=O)O
inactive: outcome [1] | outcome [2] | outcome [3] | outcome [4] | outcome [5] | outcome [6] | outcome [7] | outcome [8] | outcome [9] | Potency [18] | Potency [11] | outcome [12] | outcome [16]

C=CC(=O)CC
inactive: outcome [1] | outcome [2] | outcome [3] | outcome [4] | outcome [5] | outcome [6] | outcome [7] | outcome [8] | outcome [9] | Potency [18] | Potency [10] | Potency [11] | outcome [12] | outcome [16]

C=CC(=O)OCC[N+](C)(C)C
inactive: outcome [1] | outcome [2] | outcome [3] | outcome [4] | outcome [5] | outcome [6] | outcome [7] | outcome [8] | outcome [9] | Potency [18] | Potency [10] | Potency [11] | outcome [16]

CC(C)(C)c1ccc(N)cc1
inactive: outcome [1] | outcome [2] | outcome [3] | outcome [4] | outcome [5] | outcome [6] | outcome [7] | outcome [8] | outcome [9] | Potency [10] | Potency [11] | outcome [12] | outcome [16]

CC(=O)OCC(=O)[C@@]1(O)CC[C@H]2[C@@H]3CCC4=CC(=O)C=C[C@]4(C)[C@H]3[C@@H](O)C[C@@]21C
inactive: outcome [1] | outcome [2] | outcome [3] | outcome [4] | outcome [5] | outcome [6] | outcome [7] | outcome [8] | outcome [9] | Potency [18] | Potency [10] | outcome [12] | outcome [16]

CC(C)(C)C(=O)CCc1ccc(Cl)cc1
inactive: outcome [1] | outcome [2] | outcome [3] | outcome [4] | outcome [5] | outcome [6] | outcome [7] | outcome [8] | outcome [9] | Potency [10] | Potency [11] | outcome [12] | outcome [16]

CCC(=O)OCCOc1ccccc1
inactive: outcome [1] | outcome [2] | outcome [3] | outcome [4] | outcome [5] | outcome [6] | outcome [7] | outcome [8] | outcome [9] | Potency [18] | Potency [10] | Potency [11] | outcome [12] | outcome [16]
